Experiment in all cases: DAPPL (digital affinity profiling via proximity ligation, sequencing); 10 mM Tris-HCl pH 7.5, 50 mM NaCl, 1 mM DTT, 4% glycerol, room temperature, 30 min; GST-TFs on glutathione beads, 16-mer random dsDNA library, 0.1% formaldehyde crosslink after washing; high values mean tight binding
The target in one assay is T1, FLI1 (Homo sapiens, UniProt Q01543 1-452).
T1 sequence: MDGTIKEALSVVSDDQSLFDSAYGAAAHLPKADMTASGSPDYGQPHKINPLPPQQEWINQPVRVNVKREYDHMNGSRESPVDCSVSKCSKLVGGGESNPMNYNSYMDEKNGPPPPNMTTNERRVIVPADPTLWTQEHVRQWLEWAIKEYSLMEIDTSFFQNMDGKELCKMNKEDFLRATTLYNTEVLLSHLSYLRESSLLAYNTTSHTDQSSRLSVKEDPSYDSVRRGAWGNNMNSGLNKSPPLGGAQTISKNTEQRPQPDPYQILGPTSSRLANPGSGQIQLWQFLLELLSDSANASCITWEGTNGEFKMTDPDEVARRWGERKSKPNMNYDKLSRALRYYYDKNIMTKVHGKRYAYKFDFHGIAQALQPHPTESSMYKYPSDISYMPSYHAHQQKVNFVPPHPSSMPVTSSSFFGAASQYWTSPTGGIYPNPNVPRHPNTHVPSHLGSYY
As to conditions: protein: recombinant; tags: N-terminal GST; dsDNA, one strand shown. Summed up: (§1)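 Sequencing on an Illumina NextSeq500 followed washing, crosslinking with 0.1% formaldehyde, proximity ligation (BsaI/T4 ligase, 1 h, 37 °C) and PCR amplification of pools that had been incubated for 30 min at room temperature with 200 nmole of a random double-stranded 16-mer DNA library in Tris/NaCl/DTT/glycerol buffer. Each pool held DNA-barcoded human transcription factors, expressed in yeast as GST fusions and captured on glutathione beads, plus a tag-only sample. Binding signal is a hexamer's read frequency for a factor divided by its frequency in the tag-only sample.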

Another assay addresses T2, ELK1 (Homo sapiens, UniProt P19419 1-428).
T2 sequence: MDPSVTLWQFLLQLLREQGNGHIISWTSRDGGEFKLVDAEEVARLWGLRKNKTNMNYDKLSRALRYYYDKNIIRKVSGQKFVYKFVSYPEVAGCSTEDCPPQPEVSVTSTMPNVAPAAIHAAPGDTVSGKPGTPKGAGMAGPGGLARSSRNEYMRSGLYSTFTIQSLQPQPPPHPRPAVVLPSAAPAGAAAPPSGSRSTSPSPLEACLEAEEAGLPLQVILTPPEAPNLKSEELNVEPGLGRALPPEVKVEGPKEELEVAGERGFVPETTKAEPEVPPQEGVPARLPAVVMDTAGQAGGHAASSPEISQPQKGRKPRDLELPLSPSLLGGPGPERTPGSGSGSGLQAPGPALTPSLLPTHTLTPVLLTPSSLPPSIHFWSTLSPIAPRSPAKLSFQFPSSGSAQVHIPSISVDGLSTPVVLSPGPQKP
The settings on record: protein: recombinant; tags: N-terminal GST; dsDNA, one strand shown. Summed up:
as §1

The target of the next assay is T3, GABPA (Homo sapiens, UniProt Q06546 1-454).
T3 sequence: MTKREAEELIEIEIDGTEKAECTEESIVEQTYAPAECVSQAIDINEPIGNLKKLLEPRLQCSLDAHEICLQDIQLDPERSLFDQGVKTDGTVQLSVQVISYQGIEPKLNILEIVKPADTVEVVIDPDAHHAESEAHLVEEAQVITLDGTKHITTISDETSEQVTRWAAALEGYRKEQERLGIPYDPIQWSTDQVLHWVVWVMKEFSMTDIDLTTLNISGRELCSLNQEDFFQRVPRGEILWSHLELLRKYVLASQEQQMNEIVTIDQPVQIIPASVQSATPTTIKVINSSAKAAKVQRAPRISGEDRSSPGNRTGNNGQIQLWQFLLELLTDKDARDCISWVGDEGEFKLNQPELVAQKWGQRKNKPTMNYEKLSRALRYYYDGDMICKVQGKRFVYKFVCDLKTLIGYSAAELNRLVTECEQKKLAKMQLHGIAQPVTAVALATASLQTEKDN
The settings on record: protein: recombinant; tags: N-terminal GST; dsDNA, one strand shown. In outline: as §1

The target in the next assay is T4, ERG (Homo sapiens, UniProt P11308 1-479).
T4 sequence: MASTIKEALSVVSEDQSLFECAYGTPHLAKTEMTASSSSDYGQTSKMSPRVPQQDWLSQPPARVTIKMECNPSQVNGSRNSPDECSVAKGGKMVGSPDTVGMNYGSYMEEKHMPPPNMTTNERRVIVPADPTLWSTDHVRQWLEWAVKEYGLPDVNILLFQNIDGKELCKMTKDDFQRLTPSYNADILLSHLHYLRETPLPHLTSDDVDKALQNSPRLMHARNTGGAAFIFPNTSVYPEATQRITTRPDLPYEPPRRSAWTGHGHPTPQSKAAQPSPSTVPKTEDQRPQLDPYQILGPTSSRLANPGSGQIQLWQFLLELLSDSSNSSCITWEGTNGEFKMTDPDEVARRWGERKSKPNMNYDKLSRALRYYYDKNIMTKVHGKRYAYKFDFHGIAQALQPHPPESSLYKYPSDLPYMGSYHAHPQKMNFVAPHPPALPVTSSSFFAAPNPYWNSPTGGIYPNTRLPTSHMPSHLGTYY
The settings on record: protein: recombinant; tags: N-terminal GST; dsDNA, one strand shown. Summed up:
as §1

The next assay has as its target ELF1 (Homo sapiens, UniProt P32519 1-619). As to conditions: protein: recombinant; tags: N-terminal GST; dsDNA, one strand shown. Summed up: as §1
Another assay addresses T5, EHF (Homo sapiens, UniProt Q9NZC4 1-300).
T5 sequence: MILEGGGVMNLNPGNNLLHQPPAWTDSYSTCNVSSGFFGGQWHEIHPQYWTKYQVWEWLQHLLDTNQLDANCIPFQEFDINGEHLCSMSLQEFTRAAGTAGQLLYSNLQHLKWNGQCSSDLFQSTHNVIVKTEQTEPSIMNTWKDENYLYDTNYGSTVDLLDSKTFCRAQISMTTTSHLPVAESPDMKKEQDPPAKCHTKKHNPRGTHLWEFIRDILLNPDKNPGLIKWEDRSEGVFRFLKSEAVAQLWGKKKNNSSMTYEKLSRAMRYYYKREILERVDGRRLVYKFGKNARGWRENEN
The settings on record: protein: recombinant; tags: N-terminal GST; dsDNA, one strand shown. In outline: as §1

For the next assay, the target named is SPI1 (Homo sapiens, UniProt P17947 1-270). The settings on record: protein: recombinant; tags: N-terminal GST; dsDNA, one strand shown. Summed up: as §1
A further assay has as its target SPIB (Homo sapiens, UniProt Q01892 1-262). The settings on record: protein: recombinant; tags: N-terminal GST; dsDNA, one strand shown. Summed up: as §1
The next assay addresses T6, FEV (Homo sapiens, UniProt Q99581 1-238).
T6 sequence: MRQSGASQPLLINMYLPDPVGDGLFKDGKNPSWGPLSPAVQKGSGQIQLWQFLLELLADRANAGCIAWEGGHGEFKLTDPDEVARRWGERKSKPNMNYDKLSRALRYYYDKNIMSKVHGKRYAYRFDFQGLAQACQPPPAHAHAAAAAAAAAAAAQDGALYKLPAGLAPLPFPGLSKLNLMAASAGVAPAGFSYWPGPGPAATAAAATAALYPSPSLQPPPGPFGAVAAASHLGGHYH
The settings on record: protein: recombinant; tags: N-terminal GST; dsDNA, one strand shown. Summed up:
as §1

The next assay deals with ETV5 (Homo sapiens, UniProt P41161 1-510). The settings on record: protein: recombinant; tags: N-terminal GST; dsDNA, one strand shown. In outline: as §1
Chain of ETV5 (P41161 whole entry): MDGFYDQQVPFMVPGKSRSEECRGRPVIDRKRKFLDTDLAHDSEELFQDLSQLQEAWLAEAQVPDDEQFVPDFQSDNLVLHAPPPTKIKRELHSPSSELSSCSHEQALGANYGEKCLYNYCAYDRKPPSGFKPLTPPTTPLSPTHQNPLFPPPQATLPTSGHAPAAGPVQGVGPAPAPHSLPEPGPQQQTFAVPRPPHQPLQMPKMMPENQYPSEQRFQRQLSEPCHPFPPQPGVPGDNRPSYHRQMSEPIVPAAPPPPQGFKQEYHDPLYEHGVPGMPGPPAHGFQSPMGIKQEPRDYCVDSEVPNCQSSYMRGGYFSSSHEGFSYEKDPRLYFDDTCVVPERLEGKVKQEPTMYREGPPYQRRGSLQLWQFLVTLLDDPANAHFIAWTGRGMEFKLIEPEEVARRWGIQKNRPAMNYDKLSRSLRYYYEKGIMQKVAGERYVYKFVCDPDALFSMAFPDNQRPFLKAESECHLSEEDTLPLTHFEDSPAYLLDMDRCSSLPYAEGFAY
In a further assay the target is HSF1 (Homo sapiens, UniProt Q00613 1-529). As to conditions: protein: recombinant; tags: N-terminal GST; chain copies: 3; dsDNA, one strand shown. Summed up:
as §1

The next assay has as its target T7, SPIC (Homo sapiens, UniProt Q8N5J4 1-248).
T7 sequence: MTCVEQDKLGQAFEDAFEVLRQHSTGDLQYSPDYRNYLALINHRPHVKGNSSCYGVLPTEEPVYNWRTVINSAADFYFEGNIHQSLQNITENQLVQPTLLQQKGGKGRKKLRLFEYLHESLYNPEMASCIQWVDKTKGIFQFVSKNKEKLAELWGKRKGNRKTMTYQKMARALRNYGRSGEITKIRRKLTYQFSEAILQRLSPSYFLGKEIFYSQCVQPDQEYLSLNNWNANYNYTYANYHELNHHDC
As to conditions: protein: recombinant; tags: N-terminal GST; dsDNA, one strand shown. In outline: as §1

Another assay has as its target ELF4 (Homo sapiens, UniProt Q99607 1-663). As to conditions: protein: recombinant; tags: N-terminal GST; dsDNA, one strand shown. Summed up: as §1
In the next assay the target is T8, ELK4 (Homo sapiens, UniProt P28324-2 1-405).
T8 sequence: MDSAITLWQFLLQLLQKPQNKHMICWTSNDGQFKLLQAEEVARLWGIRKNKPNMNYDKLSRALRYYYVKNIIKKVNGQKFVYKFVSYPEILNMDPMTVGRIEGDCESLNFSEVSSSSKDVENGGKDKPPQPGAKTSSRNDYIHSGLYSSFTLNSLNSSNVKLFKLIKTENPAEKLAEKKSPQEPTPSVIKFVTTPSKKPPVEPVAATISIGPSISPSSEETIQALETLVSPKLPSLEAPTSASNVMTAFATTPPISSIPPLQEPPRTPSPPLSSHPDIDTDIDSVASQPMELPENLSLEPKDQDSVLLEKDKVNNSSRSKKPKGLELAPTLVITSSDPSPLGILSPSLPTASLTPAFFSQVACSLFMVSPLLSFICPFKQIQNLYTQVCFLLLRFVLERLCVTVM
As to conditions: protein: recombinant; tags: N-terminal GST; dsDNA, one strand shown. In outline: as §1

The target in the next assay is T9, ETV2 (Homo sapiens, UniProt O00321 1-342).
T9 sequence: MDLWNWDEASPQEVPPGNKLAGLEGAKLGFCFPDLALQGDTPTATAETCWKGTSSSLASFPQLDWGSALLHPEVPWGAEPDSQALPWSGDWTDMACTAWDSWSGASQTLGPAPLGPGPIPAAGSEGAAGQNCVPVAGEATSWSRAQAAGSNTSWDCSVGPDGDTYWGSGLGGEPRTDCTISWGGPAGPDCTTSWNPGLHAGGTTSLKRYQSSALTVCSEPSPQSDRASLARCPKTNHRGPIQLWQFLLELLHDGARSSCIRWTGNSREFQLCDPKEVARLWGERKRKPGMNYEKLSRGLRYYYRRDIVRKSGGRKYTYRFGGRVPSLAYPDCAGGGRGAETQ
As to conditions: protein: recombinant; tags: N-terminal GST; dsDNA, one strand shown. Summed up:
as §1

In a further assay the target is T10, ELF3 (Homo sapiens, UniProt P78545 1-371).
T10 sequence: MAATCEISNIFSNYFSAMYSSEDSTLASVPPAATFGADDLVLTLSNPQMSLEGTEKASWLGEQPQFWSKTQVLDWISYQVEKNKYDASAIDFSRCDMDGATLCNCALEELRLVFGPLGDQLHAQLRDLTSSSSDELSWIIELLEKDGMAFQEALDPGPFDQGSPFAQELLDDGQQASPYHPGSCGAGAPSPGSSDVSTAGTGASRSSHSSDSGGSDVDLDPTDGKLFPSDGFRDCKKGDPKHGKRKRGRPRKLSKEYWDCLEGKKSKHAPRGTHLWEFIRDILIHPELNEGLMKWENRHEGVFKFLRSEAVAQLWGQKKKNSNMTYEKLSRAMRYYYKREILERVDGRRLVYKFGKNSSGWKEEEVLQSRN
The settings on record: protein: recombinant; tags: N-terminal GST; dsDNA, one strand shown. Summed up:
as §1

The next assay has as its target CRX (Homo sapiens, UniProt O43186 1-299). The settings on record: protein: recombinant; tags: N-terminal GST; dsDNA, one strand shown. In outline:
as §1

The target in another assay is ETV1 (Homo sapiens, UniProt P50549 1-477). As to conditions: protein: recombinant; tags: N-terminal GST; dsDNA, one strand shown. In outline:
as §1

The text below walks through data of article PMC7862700, “An all-to-all approach to the identification of sequence-specific readers for epigenetic DNA modifications on cytosine”.

Chain of SPIB (Q01892 whole entry): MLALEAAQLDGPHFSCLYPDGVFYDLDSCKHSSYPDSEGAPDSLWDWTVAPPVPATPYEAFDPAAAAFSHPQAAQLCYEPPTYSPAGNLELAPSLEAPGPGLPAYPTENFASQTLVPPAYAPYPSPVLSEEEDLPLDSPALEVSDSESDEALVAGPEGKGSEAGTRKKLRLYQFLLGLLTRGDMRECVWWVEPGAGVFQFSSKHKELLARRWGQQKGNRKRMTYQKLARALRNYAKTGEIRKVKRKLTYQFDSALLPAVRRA
Chain of HSF1 (Q00613 whole entry): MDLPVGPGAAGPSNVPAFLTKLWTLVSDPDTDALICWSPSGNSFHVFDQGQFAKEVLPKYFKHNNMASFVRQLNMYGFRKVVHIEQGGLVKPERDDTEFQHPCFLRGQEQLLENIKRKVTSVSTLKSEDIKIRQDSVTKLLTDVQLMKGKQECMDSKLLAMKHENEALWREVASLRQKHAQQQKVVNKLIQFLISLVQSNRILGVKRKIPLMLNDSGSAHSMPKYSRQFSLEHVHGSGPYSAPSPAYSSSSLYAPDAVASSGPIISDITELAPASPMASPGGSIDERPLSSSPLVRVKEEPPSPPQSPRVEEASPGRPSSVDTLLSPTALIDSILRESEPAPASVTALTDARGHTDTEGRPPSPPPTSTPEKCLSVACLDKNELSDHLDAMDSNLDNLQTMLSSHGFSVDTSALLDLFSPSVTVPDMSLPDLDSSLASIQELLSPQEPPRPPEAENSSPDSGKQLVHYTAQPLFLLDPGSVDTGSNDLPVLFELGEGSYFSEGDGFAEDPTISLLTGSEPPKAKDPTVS
Chain of CRX (O43186 whole entry): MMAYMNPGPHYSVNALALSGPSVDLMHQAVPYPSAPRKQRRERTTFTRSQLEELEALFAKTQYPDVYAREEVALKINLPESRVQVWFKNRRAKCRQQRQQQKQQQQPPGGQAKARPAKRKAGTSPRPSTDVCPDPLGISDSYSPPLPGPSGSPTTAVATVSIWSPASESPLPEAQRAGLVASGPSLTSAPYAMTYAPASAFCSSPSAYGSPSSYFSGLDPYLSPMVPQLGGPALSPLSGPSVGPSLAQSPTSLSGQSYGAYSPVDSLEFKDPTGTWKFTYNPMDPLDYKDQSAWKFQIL
Chain of ELF1 (P32519 whole entry): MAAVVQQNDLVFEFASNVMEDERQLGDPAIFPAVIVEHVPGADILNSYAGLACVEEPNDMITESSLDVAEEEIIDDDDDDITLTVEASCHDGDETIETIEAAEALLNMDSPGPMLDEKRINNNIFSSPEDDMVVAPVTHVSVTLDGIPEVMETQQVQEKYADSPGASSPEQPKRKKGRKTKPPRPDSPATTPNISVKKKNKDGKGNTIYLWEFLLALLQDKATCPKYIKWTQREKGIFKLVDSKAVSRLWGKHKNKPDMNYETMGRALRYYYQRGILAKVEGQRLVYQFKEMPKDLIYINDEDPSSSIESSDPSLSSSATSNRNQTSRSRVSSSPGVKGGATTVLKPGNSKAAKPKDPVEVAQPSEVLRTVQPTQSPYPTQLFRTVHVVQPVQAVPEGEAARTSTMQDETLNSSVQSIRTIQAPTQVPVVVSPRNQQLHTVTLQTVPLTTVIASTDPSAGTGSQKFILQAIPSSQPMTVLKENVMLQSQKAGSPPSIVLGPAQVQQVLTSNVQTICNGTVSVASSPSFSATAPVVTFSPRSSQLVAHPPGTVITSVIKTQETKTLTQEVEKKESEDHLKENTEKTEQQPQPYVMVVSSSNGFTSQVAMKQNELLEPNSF
Chain of ETV1 (P50549 whole entry): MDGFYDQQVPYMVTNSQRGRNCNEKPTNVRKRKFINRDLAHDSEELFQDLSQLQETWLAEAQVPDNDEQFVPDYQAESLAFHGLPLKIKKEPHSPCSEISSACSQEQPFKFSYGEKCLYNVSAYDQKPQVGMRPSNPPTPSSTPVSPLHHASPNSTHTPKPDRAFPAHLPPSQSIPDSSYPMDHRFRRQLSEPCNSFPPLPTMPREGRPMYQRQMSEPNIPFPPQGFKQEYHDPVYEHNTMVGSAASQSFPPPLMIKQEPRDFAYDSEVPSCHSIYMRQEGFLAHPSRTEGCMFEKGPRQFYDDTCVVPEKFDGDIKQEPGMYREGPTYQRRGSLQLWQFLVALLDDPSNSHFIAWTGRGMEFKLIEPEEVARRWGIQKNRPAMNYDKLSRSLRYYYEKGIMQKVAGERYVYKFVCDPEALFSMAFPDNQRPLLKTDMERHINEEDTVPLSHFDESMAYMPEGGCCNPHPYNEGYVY
Chain of ELF4 (Q99607 whole entry): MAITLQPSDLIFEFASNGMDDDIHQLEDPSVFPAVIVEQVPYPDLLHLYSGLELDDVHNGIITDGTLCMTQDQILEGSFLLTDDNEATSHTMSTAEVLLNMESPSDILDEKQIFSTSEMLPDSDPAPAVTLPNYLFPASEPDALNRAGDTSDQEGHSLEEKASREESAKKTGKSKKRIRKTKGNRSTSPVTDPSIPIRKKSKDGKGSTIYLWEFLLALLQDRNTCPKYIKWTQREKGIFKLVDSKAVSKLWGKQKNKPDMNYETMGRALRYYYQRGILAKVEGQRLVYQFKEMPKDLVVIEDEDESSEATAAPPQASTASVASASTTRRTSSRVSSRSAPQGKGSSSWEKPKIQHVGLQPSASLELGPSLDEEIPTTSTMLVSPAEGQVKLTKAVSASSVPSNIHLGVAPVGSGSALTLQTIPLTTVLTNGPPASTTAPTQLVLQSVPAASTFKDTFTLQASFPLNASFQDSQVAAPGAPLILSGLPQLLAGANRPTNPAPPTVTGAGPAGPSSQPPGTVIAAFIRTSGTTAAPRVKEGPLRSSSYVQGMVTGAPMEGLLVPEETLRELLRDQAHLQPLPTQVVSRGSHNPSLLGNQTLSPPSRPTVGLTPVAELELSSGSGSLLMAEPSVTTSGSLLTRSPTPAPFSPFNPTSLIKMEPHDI

For the sequence AATCAG, the binding signal was 1.1 fold enrichment (6-mer frequency, TF over GST control) in the assay with FLI1; 1.05 fold enrichment (6-mer frequency, TF over GST control) with ELK1; 1.19 fold enrichment (6-mer frequency, TF over GST control) with GABPA; 1.07 fold enrichment (6-mer frequency, TF over GST control) in the assay with ERG; 1.1 fold enrichment (6-mer frequency, TF over GST control) with ELF1; 1.02 fold enrichment (6-mer frequency, TF over GST control) in the assay with EHF. The binding signal in the assay with SPI1 is 1.04 fold enrichment (6-mer frequency, TF over GST control); with SPIB it was 1.19 fold enrichment (6-mer frequency, TF over GST control); with FEV, 1.07 fold enrichment (6-mer frequency, TF over GST control); in the assay with ETV5 it was 1.15 fold enrichment (6-mer frequency, TF over GST control); with HSF1, 1.19 fold enrichment (6-mer frequency, TF over GST control); with SPIC, 1.2 fold enrichment (6-mer frequency, TF over GST control). Further, the binding signal was 1.05 fold enrichment (6-mer frequency, TF over GST control) with ELF4; 1.16 fold enrichment (6-mer frequency, TF over GST control) with ELK4; 1.01 fold enrichment (6-mer frequency, TF over GST control) with ETV2; 1.14 fold enrichment (6-mer frequency, TF over GST control) with ELF3; 1.42 fold enrichment (6-mer frequency, TF over GST control) in the assay with CRX; 1.01 fold enrichment (6-mer frequency, TF over GST control) with ETV1.
